Consider twelve molecules from PubChem BioAssay (Tox21).

The structures appear in SMILES notation. Results filed as inconclusive are left out. Activity calls are given as the source filed them. Unless noted, calls come from the whole dose curve; as a rule, active = well fitted curve in the direction sought with a large enough effect in the repeat runs; inconclusive = weak or mixed curves; inactive = no such curve, though single readings can be large; an effect the other way counts as inactive or inconclusive.

Assay [1] in a line: qHTS assay for small molecule agonists of the p53 signaling pathway - cell viability (AID 651633; calls by dose curve;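 note: p53RE-bla HCT reporter cells with a stable beta-lactamase p53 reporter; series mostly up to about 83 µM; nearly all actives have a fitted effect of over 30% in size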). The essentials: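 p53RE-bla cells, seeded at 4,000 per well and rested 5 h at 37 C/5% CO2, received compounds in DMSO for 16 h at 37 C. CellTiter-Glo was then added, and luminescence was read after 30 min at room temperature to gauge cytotoxicity.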
In general terms: In qHTS, concentration-response curves come from the screen itself.

A short description of assay [2]: qHTS assay for small molecules that induce genotoxicity in human embryonic kidney cells expressing luciferase-tagged ATAD5 - cell viability (AID 651634; calls by dose curve; note: nearly all actives have a fitted effect of over 25% in size). The essentials:
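After 15.5 hr incubation with compound at 37C, 5% CO2, HEK293T ATAD5-luciferase cells received CellTiter-Fluor reagent; fluorescence intensity was quantified following 30 min at 37C.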

A short description of assay [3]: qHTS assay for small molecule disruptors of the mitochondrial membrane potential - cell viability (AID 720634; calls by dose curve;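 note: human HepG2 liver cancer cells; series mostly up to about 83 µM; nearly all actives have a fitted effect of over 20% in size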). In a few lines: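 ATP-based luminescent viability readout (CellTiter-Glo, 30 min, room temperature) in HepG2 cells multiplexed with the m-MPI membrane potential dye; compound exposure lasted 1 hr at 37 C.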
Assay [4] can be described thus: qHTS assay for small molecule disruptors of the mitochondrial membrane potential (AID 720635). Note: potency is the fitted concentration of half-maximal effect. In a few lines: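 HepG2 cells (2,000/well) attached overnight at 37C, then took compound for 1 hr at 37C, 5% CO2. Mito-MPS dye was added for 30 min; fluorescence was read at 490/535 nm (monomers) and 540/590 nm (aggregates).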
Assay [5] can be described thus: qHTS assay to test for compound auto fluorescence at 590 nm (red) in HepG2 cells (AID 720674). The essentials:
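Compound auto-fluorescence is scored relative to Rose Bengal sodium, measured at 540/590 nm in live HepG2 cultures after 1 hr compound contact (37 C, 5% CO2).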

Assay [6] can be described thus: qHTS assay to test for compound auto fluorescence at 535 nm (green) in HepG2 cells (AID 720675).
The nature of assay [7]: qHTS assay to test for compound auto fluorescence at 460 nm (blue) in HEK293 cells (AID 720678). In a few lines:
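HEK293, 2,000 cells/well, 10% dialyzed FBS; attach 4-5 hr 37C; pin compound or DMSO; o/n 37C/5% CO2; fluorescence 405/460 nm; triamterene-equivalent units.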

The nature of assay [8]: qHTS assay to test for compound auto fluorescence at 590 nm (red) in HEK293 cells (AID 720679). The essentials:
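Intensity at 540nm excitation and 590nm emission is reported as Rose Bengal sodium-equivalent autofluorescence. Measurements followed overnight exposure (37C, 5% CO2) of HEK293 cells, 2,000 per well, to 23 nL compound.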

A short description of assay [9]: qHTS assay for small molecules that induce genotoxicity in human embryonic kidney cells expressing luciferase-tagged ATAD5 (AID 651632). Note: nearly all actives have a fitted effect of over 15% in size. In a few lines: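 Quantitative HTS in HEK293T expressing luciferase-tagged ATAD5, whose levels rise upon DNA damage. Exposure ran 16 hr at 37C and 5% CO2, with luminescence read 30 min after Amplite addition at room temperature.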

In the case of `CC1CC(OC(=O)c2ccccc2O)CC(C)(C)C1` (configuration not stated), the Potency entry in [1], in assay [2], in assay [3] and in assay [7] was “inactive” throughout. The Potency in assay [4] was 27 µM (active). The outcome in [5], in assay [6] and in [8] was inactive.
As to `COC(=O)c1ccc(C(=O)OC)cc1`, the Potency entry in assay [9], in assay [1], in assay [3], in assay [4] and in assay [7] was “inactive” in each case. In addition, the molecule was classed as inactive in assay [5], in [6] and in [8].
With `CCCCC(CC)COC(C)=O` (configuration not stated), the Potency entry in assay [9], in assay [3], in assay [4] and in assay [7] was “inactive” throughout. For the same molecule, the molecule was called inactive in [5], in [6] and in [8].
Turning to `O=C1CCCCC1`, the Potency entry in assay [9], in assay [1], in assay [3], in assay [4] and in assay [7] was “inactive” in each case. Moreover, the molecule was classed as inactive in assay [5], in assay [6] and in assay [8].
On to `COCC(C)O` (configuration not stated), for which the Potency entry in assay [9], in assay [1], in [3] and in assay [7] was “inactive” each time. For the same molecule, the result in [5], in [6] and in assay [8] was inactive.
Regarding `CCCCC(CC)COC(=O)/C=C\C(=O)OCC(CC)CCCC` (configuration not stated), the Potency entry in [9], in assay [1], in assay [3], in assay [4] and in assay [7] was “inactive” each time. Further, the outcome in assay [5], in assay [6] and in assay [8] was inactive.
On to `C=CC(=O)OCCCCCCCC(C)C`, for which the Potency result in [9], in assay [1], in assay [3], in [4] and in [7] was “inactive” in each case. Also, the result in assay [5] and in assay [6] was inactive.
On to `Cc1cc(Cc2ccc(N)c(C)c2)ccc1N`, for which the Potency entry in assay [9], in assay [1], in assay [2] and in assay [7] was “inactive” in each case. The molecule was called inactive in [5] and in assay [6].
With `CC1COc2ccccc2N1C(=O)C(Cl)Cl` (configuration not stated), the Potency entry in assay [1], in assay [3] and in assay [7] was “inactive” throughout. Besides, the molecule was classed as inactive in assay [5], in assay [6] and in assay [8].
With `CC(C)(N=C=O)c1cccc(C(C)(C)N=C=O)c1`, the Potency result in assay [9], in assay [1], in assay [2], in assay [3] and in assay [7] was “inactive” each time. The molecule was classed as inactive in assay [5] and in assay [6].
Take `Clc1ccc(Cl)c(Cl)c1Cl`: the Potency result in [9], in [1], in [2] and in assay [7] was “inactive” throughout. Besides, the molecule was called inactive in assay [5], in assay [6] and in [8].
For `CCCCC(CC)COC(=O)CCCCCCCC(=O)OCC(CC)CCCC` (configuration not stated), the Potency result in assay [9], in assay [1], in [2], in assay [3] and in assay [7] was “inactive” in each case. The result in [5], in assay [6] and in [8] was inactive.
